# In all, about 310,000 compounds went through this assay and about 2,200 (0.71%) showed an effect of 50% or more. Effects have a minus sign here. Only a selection was taken, and strong results are over-represented in it overall.
# Biological target: human ether-à-go-go-related gene (hERG) potassium channel (human, UniProt Q12809)
# Experiment: primary screen, population patch clamp on CHO cells stably expressing hERG; higher = less effect of the substance
# Chain of human ether-à-go-go-related gene (hERG) potassium channel (Q12809 whole entry, looked up): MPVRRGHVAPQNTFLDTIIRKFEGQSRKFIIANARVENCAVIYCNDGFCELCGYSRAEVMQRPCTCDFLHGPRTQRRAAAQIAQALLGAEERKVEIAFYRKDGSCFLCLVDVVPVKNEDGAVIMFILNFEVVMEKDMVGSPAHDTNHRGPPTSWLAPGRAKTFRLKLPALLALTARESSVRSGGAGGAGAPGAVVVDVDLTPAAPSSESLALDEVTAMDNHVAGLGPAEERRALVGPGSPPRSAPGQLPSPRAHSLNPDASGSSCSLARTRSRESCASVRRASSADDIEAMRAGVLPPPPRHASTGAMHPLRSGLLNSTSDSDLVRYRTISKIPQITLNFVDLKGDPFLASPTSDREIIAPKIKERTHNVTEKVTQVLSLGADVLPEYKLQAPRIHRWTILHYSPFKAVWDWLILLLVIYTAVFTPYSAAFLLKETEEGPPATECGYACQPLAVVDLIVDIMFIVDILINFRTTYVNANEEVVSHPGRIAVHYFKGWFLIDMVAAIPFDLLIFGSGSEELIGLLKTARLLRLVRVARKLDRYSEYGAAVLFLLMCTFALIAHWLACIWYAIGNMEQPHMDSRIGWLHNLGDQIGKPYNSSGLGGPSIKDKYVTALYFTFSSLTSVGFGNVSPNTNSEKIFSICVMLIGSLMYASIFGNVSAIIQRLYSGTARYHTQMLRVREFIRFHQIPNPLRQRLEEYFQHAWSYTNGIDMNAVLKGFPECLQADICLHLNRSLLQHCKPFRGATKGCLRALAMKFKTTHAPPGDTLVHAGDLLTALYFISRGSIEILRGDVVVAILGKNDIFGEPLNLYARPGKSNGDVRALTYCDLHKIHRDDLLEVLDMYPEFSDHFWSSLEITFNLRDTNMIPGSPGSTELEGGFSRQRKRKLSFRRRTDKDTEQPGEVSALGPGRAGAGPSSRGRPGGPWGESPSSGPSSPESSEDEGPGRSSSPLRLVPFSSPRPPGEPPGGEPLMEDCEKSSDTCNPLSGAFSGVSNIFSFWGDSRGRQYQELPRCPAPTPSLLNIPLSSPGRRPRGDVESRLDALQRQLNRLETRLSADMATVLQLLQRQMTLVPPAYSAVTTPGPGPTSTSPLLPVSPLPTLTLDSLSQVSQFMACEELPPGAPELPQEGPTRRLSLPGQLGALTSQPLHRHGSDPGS
row,SMILES,"hERG current change (%, negative = inhibition) at 1uM [%]"
1,COc1ccccc1N1CCN(CC(=O)Nc2ccc3c(c2)OCCO3)CC1,-0.304
2,NC(=O)[C@H]1CC2(CC(c3cccc(NC(=O)CC(c4ccccc4)c4ccccc4)c3)=NO2)CN1C(=O)CC(c1ccccc1)c1ccccc1 (stereo partly drawn),14.8
3,O=C1CCCc2c1nn(-c1ccccc1)[n+]2[O-],6.47
4,OC1(c2ccccc2)c2ccccc2-c2ncccc21 (stereo not drawn),5.63
5,CCCc1ncc(CN2CCCCC2C(=O)Nc2ccc(Oc3ccccc3)nc2)cn1 (stereo not drawn),12.1
6,COc1ccc2nc(C)cc(N3CCN(S(=O)(=O)c4ccccc4F)CC3)c2c1,-62.2
7,Cc1ccc(-c2nn(-c3ccccc3Cl)cc2C(=O)NCC2CCCO2)cc1 (stereo not drawn),18.4
8,COc1ccc(C2CC(=O)C(C=NCCN3CCN(C(=S)Nc4ccccc4)CC3)=C(O)C2)cc1OC (stereo not drawn),1.75
9,COc1ccc(C(=O)OCc2nnc(-c3ccccc3)o2)cc1S(=O)(=O)N1CCOCC1,4.07
10,CS(=O)(=O)Nc1ccc(C(=O)Nc2ccccc2C(=O)NCc2ccco2)cc1,-58
11,c1csc(CN2CCN(Cc3cccs3)C2c2cccs2)c1,4.62
12,COc1ccccc1N1CCN(Cc2ccc(SC)cc2)CC1.O=C(O)C(=O)O,-53.8
13,Clc1ccc2c(N3CCNCC3)ccnc2c1,-15.4
14,Br.CCOC(=O)CN1C2=NCCN2c2ccccc21,15.4
15,Fc1ccc(NC(=S)NCCN2CCOCC2)c(F)c1F,12.2
16,CCN1CCN(c2ccc(NC(=O)c3ccc4c(c3)OCO4)cc2)CC1,-16.7
17,COc1c(Cl)cc(Cl)cc1CNCCNCC(C)O.Cl (stereo not drawn),5.98
18,COc1ccc([N+](=O)[O-])c(OC)c1C(=O)NC(=O)Nc1c(F)c(F)c(F)c(F)c1F,4.71
19,CCCCn1c(N)c(N(CCC(C)C)C(=O)C2=COCCO2)c(=O)[nH]c1=O,5.25
20,Cc1ccccc1Cn1c(C)nc2ccccc21,10.4
21,NC(=O)c1ccc(NC(=O)CCC(=O)c2cccs2)cc1,9.21

row,SMILES,"hERG current change (%, negative = inhibition) at 1uM [%]"
1,OCCC1CN(Cc2cc(F)ccc2-n2cccn2)CCN1C1CCCC1 (stereo not drawn),3.09
2,C=CCn1c(O)c(C(C)=NCCN2CCCCC2)c(=O)[nH]c1=O,8.8
3,CC(C)CCNC(=O)C12CN(Cc3ccccc3)CC1C(c1cccc([N+](=O)[O-])c1)=NO2 (stereo not drawn),9.69
4,CCCC(=O)Nc1nnc(CCc2ccccc2)s1.Cl,12.1
5,COc1ccc(C(=O)Nc2ccc(NC(C)=O)cc2)cc1S(=O)(=O)N1CCCC1,16.9
6,CC1CCCC(C)N1CC(O)COc1ccc(Cl)cc1 (stereo not drawn),-57.6
7,Cc1ccccc1OCC(O)CN1CCN(CC(O)COc2ccccc2C)C(C)C1.O=C(O)C(=O)O (stereo not drawn),-29
8,COCc1ccc(C(=O)N(C)CC2CCCN(CCc3ccccc3F)C2)o1 (stereo not drawn),-11.7
9,CCCc1cc(=O)oc2c(C)c(OCC(=O)NCCCn3ccnc3)ccc12,-70
10,Clc1ccc2c(N3CCCC3)ccnc2c1,-25.9
11,O=C(NC1CCN(Cc2ccccc2)CC1)C1CCN(S(=O)(=O)c2ccc(Cl)cc2)CC1,-16.9
12,COc1ccc(C(=O)C2CCCN(Cc3cc(Cl)ccc3O)C2)c(OC)c1 (stereo not drawn),12.6
13,O=C(NCc1ccco1)C1CCN(c2ccc(S(=O)(=O)N3CCOCC3)cc2[N+](=O)[O-])CC1,-51.5
14,Cc1ccc(CN2CCN(CC(=O)N=Nc3c(O)[nH]c4ccccc34)CC2)cc1,-75.3
15,Cl.NC(=O)c1ccc(OCCC(O)N2CC=C(c3ccc(F)cc3)CC2)cc1 (stereo not drawn),-53
16,COC(=O)CNC(=O)CN1c2cccc3cccc(c23)S1(=O)=O,-12.4
17,CCOC(=O)c1ccc2c(c1)n(Cc1ccccc1)c(C)[n+]2CC.[O-][Cl+3]([O-])([O-])[O-],1.03
18,CCc1ccc(CNC(=O)Cn2nc(-c3ccccc3)ccc2=O)cc1,8.46
19,COCCNCCCOc1ccc(Br)cc1Cl.O=C(O)C(=O)O,0.786
20,CCn1cc(/C=C/C(=O)Nc2c(C)nn(Cc3ccccc3C)c2C)cn1,15.5
21,CCCCn1nnc(NC(=O)Cc2ccc(Cl)cc2)n1,-4.74

row,SMILES,"hERG current change (%, negative = inhibition) at 1uM [%]"
1,CCCN(CCC)CCCNC(=O)c1ccc(CS(=O)(=O)c2c(Cl)cccc2Cl)o1,-59.1
2,CCc1cc(=O)oc2cc(C)cc(OCC(=O)NCCCn3ccnc3)c12,-7.42
3,O=C(/C=C/c1c(Cl)cccc1Cl)N1CCN(c2ncccn2)CC1,-53
4,COc1ccc(N(CC(O)CN2CCOCC2)S(=O)(=O)c2ccc(C)cc2)cc1 (stereo not drawn),-6.48
5,CCN(Cc1ccncc1)C(=O)c1cc(COc2c(F)cccc2F)on1,-8.09
6,O=C(c1cc([N+](=O)[O-])ccc1Cl)N1CCN(c2ccccc2)CC1,4.13
7,COc1ccc(C)cc1NC(=O)C1CCCN(S(=O)(=O)c2ccc(-n3cnnn3)cc2)C1 (stereo not drawn),-71.4
8,C/C(=N\NC(=O)COc1c(C)cccc1C)c1cccs1,8.57
9,CCOC(=O)N1CCN(c2c(NCCCN(C)c3ccccc3)c(=O)c2=O)CC1,9.53
10,COc1ccc(CCn2c(=N)c(C(=O)NCC3CCCO3)cc3c(=O)n4ccccc4nc32)cc1 (stereo not drawn),-84.4
11,Cl.O=C(CCN1CCN(c2ccccc2F)CC1)c1ccc(Br)cc1,-40
12,Cc1ccc(Cn2ccnc2C(=O)Nc2ccccc2)cc1,9.01
13,CC(NC(=O)c1ccc2c(c1)OCO2)C1CCCO1 (stereo not drawn),-0.0414
14,Oc1[nH]c2ccccc2c1N=Nc1nc2ccccc2s1,-3.26
15,COC(=O)c1[nH]c2ccc(Br)cc2c1NC(=O)CN1CCCCC1CCO (stereo not drawn),5.4
16,COc1ccc(OCC(=O)NCC(c2ccc(OC)cc2)N2CCCCC2)cc1 (stereo not drawn),-1.58
17,Cc1ccccc1NC(=O)N1CCC(C(=O)c2ccc(F)cc2)CC1,17.6
18,O=C(C1CCC1)N1CCN(c2ccnc3cc(Cl)ccc23)CC1,-59.6
19,Cc1ccc(CN2CCN(Cc3ccccc3)C(CCO)C2)s1 (stereo not drawn),-26.7
20,CCCN1CCC(=O)N([C@H](CO)c2ccccc2)CC1,9.74
21,CCN1/C(=C(\O)c2ccccc2)C(=O)c2ccccc2S1(=O)=O,13.6

row,SMILES,"hERG current change (%, negative = inhibition) at 1uM [%]"
1,O=C(c1ccc(-c2ccccc2)c(F)c1)C1CCCN(CCCn2cccn2)C1 (stereo not drawn),-38.6
2,CCOC(=O)C1CCN(C(=O)c2sc3nc(C)nc(N4CCC(C)CC4)c3c2C)CC1,-1.96
3,CCOC(=O)C1CCN(CC(O)COCc2ccccc2)CC1.O=C(O)C(=O)O (stereo not drawn),3.28
4,COC(C(=O)Nc1ccc(S(=O)(=O)Nc2c(C)cccc2C)cc1)c1ccccc1 (stereo not drawn),-69.6
5,Cn1c(C(=O)NC2CCCCC2)cc2c(=O)n3ccccc3nc21,13.4
6,O=C(CN1CCN(Cc2ccccc2)CC1)Nc1ccccc1-c1ccccc1,-39.6
7,CCCCCCCCCCOC(=O)Cn1c(COc2ccccc2C)[n+](C)c2ccccc21.[Cl-],-18
8,Fc1ccc(Cn2nnc(-c3ccc(Cl)cc3)n2)cc1,11.5
9,CCCCn1c(NC(=O)c2ccc(Br)o2)c(C(=O)OCC)c2nc3ccccc3nc21,-17.9
10,O=C(O)C(=O)O.c1ccc(CN2CCN(CCOCCOc3ccc4c(c3)CCC4)CC2)cc1,11.6
11,COc1ccc(CNC(=O)CCCn2nc(C)c3c(C)n(-c4ccc(C)cc4)nc3c2=O)cc1,6.87
12,COC(=O)c1oc2ccc(OC)cc2c1N,14.9
13,Cc1cc(NC(=O)c2ccc(F)cc2)n(-c2ccccc2)n1,-75.3
14,CCOC(=O)CNC(=O)CSc1nnnn1-c1ccc(C)c(C)c1,0.993
15,CCc1ccc(CN2CCC(n3nccc3NC(=O)c3ccccc3)CC2)o1,-6.11
16,C/C(=N\NC(=O)c1ccc(Cl)cc1)c1ccccn1,8.17
17,CCOC(=O)c1nn(-c2ccc(F)cc2)c(=O)cc1OCC(=O)Nc1ccc(OCC)cc1,10.8
18,CC(=O)Nc1ccc(NC(=O)C(C)Sc2n[nH]c(-c3ccc(C)cc3)n2)cc1 (stereo not drawn),8.42
19,COc1ccc(C(=O)C2CCCN(C3Cc4ccccc4C3)C2)c(OC)c1 (stereo not drawn),-68.2
20,Cl.OC(COCc1ccc2c(c1)OCO2)CN1CCN(Cc2ccccc2)CC1 (stereo not drawn),-8.65
21,O=C(CCC1CCN(C(=O)c2ccco2)CC1)NCc1ccc(F)cc1,-62

# Reference: PMC4336329 (PLoS ONE, 2015)
